Shown are actives, neighbours in structure and some others; about 2.3% of the full set was active somewhere.
Tau FP inhib = blocks human tau fibril formation measured by polarization | P10636 | K18 P301L tau heparin fibrillization, Alexa594 FP, 6 h | Potency, µM (titrated, usually from 57.7 µM), inactives show top-dose activity, negative = inhibition, hits mostly inhibitors | 280,000 compounds, 0.39% hits | AID 1468; note: potency is the fitted concentration of half-maximal effect; nearly all actives have a fitted effect of over 55% in size
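FP of Alexa 594-tau after heparin (20 uM) induction. Substrate: human K18 P301L, 15 uM unlabeled, 0.24 uM labeled. Buffer 100 mM sodium acetate pH 7. 6 hr, 37 C.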
Tau fibril ThT = blocks human tau fibril formation measured by thioflavin T; recombinant tau K18 P301L, heparin-induced fibrillization, ThT fluorescence; Potency, µM (doses to about 57.4 µM), without a hit: at the top dose activity, negative = inhibition, actives largely listed as inhibitors; 270,000 compounds, 2.1% hits; AID 1460; note: potency is the fitted concentration of half-maximal effect; nearly all actives have a fitted effect of over 55% in size
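In this qHTS, human K18 P301L tau is incubated with compound and heparin for 6 hr at 37 C, and Thioflavin T fluorescence then reports fibril load.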
USP1 inh = inhibitors of human USP1/UAF1 deubiquitinase; O94782; recombinant USP1/UAF1, Ub-Rhodamine cleavage fluorescence; Potency, µM (series often up to 57.1 µM), without a hit: at the highest dose activity change, negative = inhibition, hits mostly inhibitors; 390,000 compounds, 0.23% hits; note: potency is the fitted concentration of half-maximal effect; nearly all actives have a fitted effect of over 60% in size
Target sequence (O94782 whole entry, looked up): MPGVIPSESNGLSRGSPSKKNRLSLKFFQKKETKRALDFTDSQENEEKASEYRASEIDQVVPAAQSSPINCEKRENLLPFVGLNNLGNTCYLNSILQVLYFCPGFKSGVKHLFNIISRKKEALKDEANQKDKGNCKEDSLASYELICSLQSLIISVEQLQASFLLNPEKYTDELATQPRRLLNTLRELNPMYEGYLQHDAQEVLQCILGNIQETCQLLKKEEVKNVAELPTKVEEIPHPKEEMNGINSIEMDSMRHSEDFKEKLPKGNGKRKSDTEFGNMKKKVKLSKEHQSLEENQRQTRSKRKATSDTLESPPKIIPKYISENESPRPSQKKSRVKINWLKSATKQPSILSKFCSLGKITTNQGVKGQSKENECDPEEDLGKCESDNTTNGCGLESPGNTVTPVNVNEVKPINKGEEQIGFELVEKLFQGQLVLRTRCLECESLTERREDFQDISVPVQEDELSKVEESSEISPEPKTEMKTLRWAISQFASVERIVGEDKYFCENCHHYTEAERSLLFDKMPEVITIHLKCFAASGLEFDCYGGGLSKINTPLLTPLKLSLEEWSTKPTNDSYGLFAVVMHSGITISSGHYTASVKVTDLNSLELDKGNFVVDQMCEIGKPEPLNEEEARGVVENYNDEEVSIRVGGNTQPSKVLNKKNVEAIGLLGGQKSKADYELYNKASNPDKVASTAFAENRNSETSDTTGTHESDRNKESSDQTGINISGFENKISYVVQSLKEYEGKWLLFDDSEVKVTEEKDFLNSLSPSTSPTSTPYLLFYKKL
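Step one: compound is pinned into 1nM USP1/UAF1 in HEPES pH 7.8 buffer with TCEP. Step two: 15 min room-temperature incubation. Step three: Ub-Rho (150nM final) starts cleavage, tracked by fluorescence over six one-minute reads.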
Tau fluor counter = counter-screen for tau fibril formation inhibitors | tau K18 P301L (four-repeat tau fragment) Alexa594 fluorescence, heparin fibrillization | Potency, µM (series often up to 57.7 µM), without a hit: at the highest dose activity change, negative = decrease | 280,000 compounds, 0.93% hits; note: potency is the fitted concentration of half-maximal effect; nearly all actives have a fitted effect of over 55% in size
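Human K18 P301L tau (15 uM unlabeled plus 0.24 uM Alexa 594-labeled, final) in 100 mM sodium acetate pH 7 was mixed with compound and 20 uM heparin and incubated 6 hr at 37 C.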
Coupling enz = coupling enzyme interference in Giardia aldolase counter-screen; coupling enzyme system counterscreen, AmpLite Red fluorescence; activity change, negative = inhibition, % at 58.2 µM, hits read low; 290,000 compounds, 0.67% hits; in the data active = activity change below about -30%
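Counterscreen lacking aldolase: glyceraldehyde-3-phosphate coupling-enzyme reagent preincubated 10 min at RT with compound (at 57.5 uM final), then substrate/coupling system with AmpLite Red added; fluorescence read at 525/598 nm after 20 min RT.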
An asterisk follows results filed as active; u = inconclusive; x = no result shown; [ ] = another dose, or the depositor's remark. Unless noted, calls come from the whole dose curve; as a rule, active = well fitted curve in the direction sought with a large enough effect; inconclusive = small, poorly fitted or top-dose-only effect, or another doubt; inactive = no such curve, though single readings can be large; an effect the other way counts as inactive or inconclusive. % is set by controls: 0 for no effect and ±100 for the full control effect.

SMILES | Tau FP inhib | Tau fibril ThT | USP1 inh | Tau fluor counter | Coupling enz
CC(C)c1ccc2[nH]c(O)c(N=NC(=S)NCCc3ccccc3)c2c1 | -15% | u | -7% | u | -6
Cc1cccc(N(Cc2ccccc2)C(=O)c2cccc(S(=O)(=O)N3CC(C)OC(C)C3)c2)c1 (stereo not drawn) | x | x | -12% | x | x
Cc1ccc(C)c(NC(=O)c2nn(C)c3c2CS(=O)(=O)c2ccccc2-3)c1 | u | -1% | -13% | -14% | x
Cc1ccc(C)c(S(=O)(=O)C(C#N)c2nc3ccccc3nc2N2CCCC2)c1 (stereo not drawn) | 2% | u | -8% | -20% | -36*
CCOC(=O)CN1C(=O)N(c2ccc(C)c(C)c2)S(=O)(=O)c2ccccc21 | -5% | 1% | -14% | -14% | x
CN1CCC/C1=C1/C(=O)N(c2ccccc2)N=C1NC(=O)Nc1cccc(Cl)c1 | u | 8.9µM* | -13% | u | 2
Cc1ccc(NC(=S)NC(=O)C2CC2)c(C)c1 | x | x | -15% | x | x
COc1ccc(Nc2ncc(C(=O)Nc3ccc(F)cc3F)c3ccccc23)cc1 | u | u | -26% | 11µM*[quencher] | x
CC(C)c1cc[n+](-c2nc([O-])sc2C=O)cc1 | -25% | 35µM* | -20% | -25% | -40*
Cc1ccc(C2CC(=O)N3CN(c4ccc(Br)cc4)CSC3=C2C#N)o1 (stereo not drawn) | u | u | -2% | -4% | -38*
COc1ccc(NC(=O)CN(C)S(=O)(=O)c2ccc3[nH]c4c(c3c2)CCCC4)cc1Cl | 5% | -9% | -11% | 14µM*[quencher] | x
CCOC(=O)C1=C(C)NC2=C(C(=O)CC(C)(C)C2)C1c1cccc(C)n1 (stereo not drawn) | 1% | 2% | -6% | -1% | -3
Cc1cc(N2CCN(C)CC2)nc2ccc(NC(=O)Nc3cccc(Cl)c3)cc12 | u | 14µM* | u | 4µM*[quencher] | x
CCOc1ccc(S(=O)(=O)N2CCC(n3c(C)nc4cccnc43)CC2)cc1 | 5% | -10% | -9% | -14% | x
CCOC(=O)/C(=N\Nc1ccccc1)c1csc(Nc2ccc(C)cc2)n1 | 8% | u | -21% | 7.1µM*[quencher] | 2
O=C(O)c1ccc(N=Nc2c(O)[nH]c3ccc(Br)cc23)cc1 | x | x | -20% | x | 0
O=C(Nc1ccccc1)N1CC[C@@]2(CCCN(C(=O)c3ccncc3)C2)C1 | x | x | x | x | 3
COC(=O)c1ccc(N2CCC(c3cc(-c4ccc(OC)cc4)n[nH]3)CC2)c([N+](=O)[O-])c1 | u | 3.5µM* | -12% | u | -1
COc1ccc(C2=C(Nc3ccc(C)cc3)c3ccccc3C2=O)cc1 | 5% | -13% | -10% | -23% | -4
COc1ccc(NC(=O)CCCN2C(=O)/C(=C\c3ccco3)SC2=S)cc1 | u | 16µM* | 1% | u | -6
O=C(O)CCC/C=C\CC1C2CCC(O2)C1CNNC(=O)Nc1ccccc1 (stereo not drawn) | -1% | -2% | x | -3% | -3
COc1ccc(NC(=O)CSCc2cc(=O)c3cc(Cl)ccc3[nH]2)cc1 | -1% | -3% | u | -3% | x
O=S(=O)(c1ccc2[nH]c3c(c2c1)CCCC3)N1CCCCC1 | x | x | -26% | x | x
CN(C)S(=O)(=O)c1cccc(NC(=S)Nc2cc(Cl)cc(Cl)c2)c1 | 25µM* | -11% | -11% | u | 0
CCOc1ccc(N=Nc2c(N)[nH][nH]c2=O)cc1 | 12% | 8% | -23% | 11% | -1
SMILES | Tau FP inhib | Tau fibril ThT | USP1 inh | Tau fluor counter | Coupling enz
COc1ccc([C@]23Cc4cc(OC)c(OC)cc4C(O2)c2c(cc(-c4ccccc4)oc2=O)O3)cc1 | x | x | x | x | -1
COc1ccc(Cl)cc1C(=O)N/N=C/c1ccc(N2CCOCC2)cc1 | 1% | 11µM* | -10% | -23% | -1
Cc1cc(NC2=CC(=O)C(=O)c3ccccc32)no1 | x | x | 2.5µM* | x | x
CNC(=O)c1c(NC(=O)c2nc3ccccc3s2)sc2c1CCC2 | 12% | 7.1µM* | x | u | -5
Brc1ccc(CSc2nnc(Cc3c[nH]c4ccccc34)o2)cc1 | -6% | u | -17% | 14µM*[quencher] | 0
CCOc1cccc(CNc2ccc(O)cc2)c1OCc1ccccc1Cl | 11µM* | 28µM* | u | 10µM*[quencher] | 1
CCC(C)c1ccc(C2C3=C(Nc4nc(N)[nH]c(=O)c42)c2ccccc2C3=O)cc1 (stereo not drawn) | -5% | u | -13% | u | -1
NC(=O)c1c(NC(=O)c2ccccc2)sc2c1CCN(Cc1ccccc1)C2 | x | x | 8.9µM* | x | 2
COc1cc(/C=C(\C#N)c2nc3ccccc3[nH]2)cc(Br)c1OCc1ccccc1 | u | u | -9% | 13µM*[quencher] | -5
COc1ccc(NC(=O)C(C)n2nnc3sc(-c4ccccc4)cc3c2=O)cc1Cl (stereo not drawn) | u | 14µM* | 2% | u | x
Nc1nc(-c2ccc(Cl)cc2)c(N=Nc2ccc(S(=O)(=O)N3CCOCC3)cc2)s1 | u | 14µM* | -20% | 11µM*[quencher] | 1
CC1(C)CC(=O)C2=C(C1)NC1=C(C(=O)c3ccccc31)C2c1ccccc1 (stereo not drawn) | 13% | u | -24% | u | 4
CCOC(=O)c1sc(N/N=C/c2cccc(C)c2)nc1C | u | u | -20% | 8.9µM*[quencher] | -2
Cc1cccc(NC(=O)C2CCCN(S(=O)(=O)c3cccc4nonc34)C2)c1C (stereo not drawn) | -5% | -3% | -7% | -13% | x
COc1cc(NC(=O)C2=C(C)OCCS2)c(Cl)cc1C(=O)NCCN(C)C | x | x | -5% | x | 1
C=C(C)CNC(=S)Nc1cccc2cnccc12 | -2% | 4% | -8% | -4% | -1
CCCn1nc([N+](=O)[O-])c(C(C#N)c2nc3ccccc3o2)c(Cl)c1=O (stereo not drawn) | u | 7.1µM* | -25% | 14µM*[quencher] | 1
Cc1ccc(S(=O)(=O)c2nnn3c2nc(Nc2ccc(C(C)C)cc2)c2sccc23)cc1C | 13µM* | 16% | 7% | u | x
CCN1/C(=C/c2cccc[n+]2C)Sc2ccc(OC)cc21 | x | x | -6% | x | 1
Oc1ccc(/C(Cc2ccc3ccccc3n2)=N\Nc2ccccc2)c(O)c1 | 1% | 11µM* | u | 11µM*[quencher] | -3
O=S(=O)(Nc1cccc2ccccc12)c1cccs1 | x | x | -25% | x | x
CC(C)Oc1cccc(-n2c(CCc3c[nH]c4ccc(Br)cc34)nc3ccccc3c2=O)c1 | -15% | -6% | x | u | -1
COc1ccc(C(=O)c2coc3c2C(=O)C(=O)c2ccccc2-3)cc1 | u | 2.8µM* | u | u | -75*
O=C(COC(=O)c1cc(S(=O)(=O)N2CCc3ccccc3C2)ccc1Cl)NCc1ccco1 | u | 32µM* | -22% | u | -13
COC(=O)c1sc(S(=O)(=O)N2CCN(c3ccccc3F)CC2)c(C(=O)OC)c1C | x | x | -4% | x | x
O=C(Cn1c(=O)n(Cc2ccc3c(c2)OCO3)c(=O)c2oc3ccccc3c21)Nc1ccccc1 | u | u | 21% | -23% | x
Cc1cc(=O)oc2cc(OCC(=O)N/N=C/c3cc([N+](=O)[O-])ccc3O)ccc12 | -7% | 3.5µM* | -7% | -19% | 5
O=C(c1cccs1)c1no[n+]([O-])c1C(=O)c1cccs1 | u | u | -16% | u | -67*
